{"source": "paper PMC7862700", "about": "“An all-to-all approach to the identification of sequence-specific readers for epigenetic DNA modifications on cytosine”", "experiment_in_all_cases": "DAPPL (digital affinity profiling via proximity ligation, sequencing); 10 mM Tris-HCl pH 7.5, 50 mM NaCl, 1 mM DTT, 4% glycerol, room temperature, 30 min; GST-TFs on glutathione beads, 16-mer random dsDNA library, 0.1% formaldehyde crosslink after washing; high values mean tight binding", "conditions_in_all_cases": "protein: recombinant; tags: N-terminal GST; dsDNA, one strand shown", "key": {"FLI1": {"target": "T1, FLI1 (Homo sapiens, UniProt Q01543 1-452)", "T1 sequence": "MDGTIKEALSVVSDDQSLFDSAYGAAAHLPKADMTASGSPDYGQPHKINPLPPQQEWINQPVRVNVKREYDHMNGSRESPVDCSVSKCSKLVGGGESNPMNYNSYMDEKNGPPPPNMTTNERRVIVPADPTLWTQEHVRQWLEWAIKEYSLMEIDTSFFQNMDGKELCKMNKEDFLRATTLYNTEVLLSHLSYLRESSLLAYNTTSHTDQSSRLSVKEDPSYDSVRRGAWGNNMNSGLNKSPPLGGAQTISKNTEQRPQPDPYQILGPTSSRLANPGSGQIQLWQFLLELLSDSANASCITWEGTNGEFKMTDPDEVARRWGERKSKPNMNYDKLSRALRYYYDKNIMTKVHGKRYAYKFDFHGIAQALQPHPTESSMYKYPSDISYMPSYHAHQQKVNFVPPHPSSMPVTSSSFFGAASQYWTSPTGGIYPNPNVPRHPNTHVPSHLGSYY", "method_in_brief": "(§1)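 Binding signal is each hexamer's read frequency for a factor divided by its frequency in the tag-only sample. The factors were GST-fused human transcription factors from yeast, captured on glutathione beads, DNA-barcoded and pooled with that sample. Pools were incubated with 200 nmole of a random double-stranded 16-mer DNA library in Tris/NaCl/DTT/glycerol buffer at room temperature for 30 min, then washed, crosslinked with 0.1% formaldehyde, proximity-ligated with BsaI/T4 ligase (1 h, 37 °C), PCR-amplified and sequenced on an Illumina NextSeq500.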"}, "ELK1": {"target": "T2, ELK1 (Homo sapiens, UniProt P19419 1-428)", "T2 sequence": "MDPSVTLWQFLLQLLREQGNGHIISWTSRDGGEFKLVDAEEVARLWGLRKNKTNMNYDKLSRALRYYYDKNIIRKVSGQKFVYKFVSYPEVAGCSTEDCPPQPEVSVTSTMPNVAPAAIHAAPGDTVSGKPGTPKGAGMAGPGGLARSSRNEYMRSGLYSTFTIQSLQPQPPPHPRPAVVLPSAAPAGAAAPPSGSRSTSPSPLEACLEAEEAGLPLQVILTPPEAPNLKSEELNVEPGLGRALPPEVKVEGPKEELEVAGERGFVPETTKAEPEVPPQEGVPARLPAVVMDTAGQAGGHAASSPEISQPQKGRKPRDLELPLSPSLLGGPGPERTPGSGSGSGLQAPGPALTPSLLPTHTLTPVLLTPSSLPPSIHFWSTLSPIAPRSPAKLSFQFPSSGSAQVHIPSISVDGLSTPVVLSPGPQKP", "method_in_brief": "as §1"}, "GABPA": {"target": "T3, GABPA (Homo sapiens, UniProt Q06546 1-454)", "T3 sequence": "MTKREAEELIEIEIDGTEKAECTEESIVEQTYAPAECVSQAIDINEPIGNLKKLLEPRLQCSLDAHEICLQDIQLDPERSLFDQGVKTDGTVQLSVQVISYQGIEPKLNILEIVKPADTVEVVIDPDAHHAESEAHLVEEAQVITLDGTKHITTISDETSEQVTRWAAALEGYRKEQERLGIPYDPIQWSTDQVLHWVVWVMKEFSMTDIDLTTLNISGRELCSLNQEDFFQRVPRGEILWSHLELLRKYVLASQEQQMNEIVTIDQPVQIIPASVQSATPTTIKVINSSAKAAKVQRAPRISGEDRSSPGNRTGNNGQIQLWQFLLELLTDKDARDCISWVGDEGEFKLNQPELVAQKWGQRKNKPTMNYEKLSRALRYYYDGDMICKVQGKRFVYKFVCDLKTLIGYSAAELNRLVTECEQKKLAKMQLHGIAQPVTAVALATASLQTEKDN", "method_in_brief": "as §1"}, "ERG": {"target": "T4, ERG (Homo sapiens, UniProt P11308 1-479)", "T4 sequence": "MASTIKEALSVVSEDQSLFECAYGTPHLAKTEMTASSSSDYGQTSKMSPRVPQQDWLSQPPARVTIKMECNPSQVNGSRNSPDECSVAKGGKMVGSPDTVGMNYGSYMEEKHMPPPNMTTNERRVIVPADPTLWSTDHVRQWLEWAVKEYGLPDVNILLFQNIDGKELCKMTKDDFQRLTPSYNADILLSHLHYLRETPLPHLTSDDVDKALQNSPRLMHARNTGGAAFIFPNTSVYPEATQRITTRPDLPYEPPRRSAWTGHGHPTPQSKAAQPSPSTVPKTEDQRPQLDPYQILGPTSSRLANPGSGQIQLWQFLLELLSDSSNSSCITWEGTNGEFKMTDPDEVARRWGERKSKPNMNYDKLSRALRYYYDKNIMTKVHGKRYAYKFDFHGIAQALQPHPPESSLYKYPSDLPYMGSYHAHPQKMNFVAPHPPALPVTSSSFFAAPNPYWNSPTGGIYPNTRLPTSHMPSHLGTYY", "method_in_brief": "as §1"}, "ELF1": {"target": "ELF1 (Homo sapiens, UniProt P32519 1-619)", "sequence (P32519 whole entry)": "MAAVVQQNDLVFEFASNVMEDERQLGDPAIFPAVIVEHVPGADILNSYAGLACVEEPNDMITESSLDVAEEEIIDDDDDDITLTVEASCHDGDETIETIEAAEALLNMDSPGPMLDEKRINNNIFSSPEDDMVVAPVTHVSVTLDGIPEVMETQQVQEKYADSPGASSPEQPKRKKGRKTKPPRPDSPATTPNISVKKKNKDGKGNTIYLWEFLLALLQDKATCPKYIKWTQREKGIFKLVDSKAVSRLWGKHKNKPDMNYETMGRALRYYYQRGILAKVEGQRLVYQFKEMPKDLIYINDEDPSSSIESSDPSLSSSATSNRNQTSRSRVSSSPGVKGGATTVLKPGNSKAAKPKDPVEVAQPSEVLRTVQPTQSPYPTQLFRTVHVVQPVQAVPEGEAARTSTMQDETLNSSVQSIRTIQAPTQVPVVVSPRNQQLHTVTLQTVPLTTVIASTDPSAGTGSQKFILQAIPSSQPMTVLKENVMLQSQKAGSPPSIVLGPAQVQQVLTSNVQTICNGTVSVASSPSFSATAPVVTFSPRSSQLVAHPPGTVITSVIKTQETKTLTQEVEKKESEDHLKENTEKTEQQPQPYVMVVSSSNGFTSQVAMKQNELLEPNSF", "method_in_brief": "as §1"}, "EHF": {"target": "T5, EHF (Homo sapiens, UniProt Q9NZC4 1-300)", "T5 sequence": "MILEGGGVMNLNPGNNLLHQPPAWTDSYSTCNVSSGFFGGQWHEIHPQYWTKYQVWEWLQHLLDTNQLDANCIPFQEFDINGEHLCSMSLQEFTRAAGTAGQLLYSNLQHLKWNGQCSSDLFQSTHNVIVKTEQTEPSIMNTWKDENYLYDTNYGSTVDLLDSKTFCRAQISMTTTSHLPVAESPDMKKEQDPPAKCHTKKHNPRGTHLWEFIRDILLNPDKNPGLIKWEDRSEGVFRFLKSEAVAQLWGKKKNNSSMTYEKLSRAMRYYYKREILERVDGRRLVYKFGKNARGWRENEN", "method_in_brief": "as §1"}, "SPI1": {"target": "SPI1 (Homo sapiens, UniProt P17947 1-270)", "method_in_brief": "as §1"}, "SPIB": {"target": "SPIB (Homo sapiens, UniProt Q01892 1-262)", "sequence (Q01892 whole entry)": "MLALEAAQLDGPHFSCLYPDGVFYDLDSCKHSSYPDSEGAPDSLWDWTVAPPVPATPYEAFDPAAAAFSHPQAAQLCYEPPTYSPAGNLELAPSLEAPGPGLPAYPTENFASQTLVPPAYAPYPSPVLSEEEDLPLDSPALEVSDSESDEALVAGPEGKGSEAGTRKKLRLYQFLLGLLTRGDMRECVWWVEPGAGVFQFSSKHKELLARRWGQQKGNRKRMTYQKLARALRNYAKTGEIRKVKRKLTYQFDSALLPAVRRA", "method_in_brief": "as §1"}, "ELK3": {"target": "T6, ELK3 (Homo sapiens, UniProt P41970 1-407)", "T6 sequence": "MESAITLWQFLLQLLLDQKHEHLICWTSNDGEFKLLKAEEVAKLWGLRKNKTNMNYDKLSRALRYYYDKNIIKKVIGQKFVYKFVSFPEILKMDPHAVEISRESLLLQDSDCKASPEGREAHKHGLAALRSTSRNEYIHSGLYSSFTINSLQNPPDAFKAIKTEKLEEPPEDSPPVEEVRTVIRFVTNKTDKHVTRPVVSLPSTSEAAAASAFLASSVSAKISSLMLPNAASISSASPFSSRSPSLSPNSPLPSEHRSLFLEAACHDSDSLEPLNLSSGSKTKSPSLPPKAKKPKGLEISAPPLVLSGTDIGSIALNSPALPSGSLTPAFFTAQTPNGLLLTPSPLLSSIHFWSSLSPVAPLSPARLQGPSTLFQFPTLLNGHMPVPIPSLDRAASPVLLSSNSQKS", "method_in_brief": "as §1"}, "FEV": {"target": "T7, FEV (Homo sapiens, UniProt Q99581 1-238)", "T7 sequence": "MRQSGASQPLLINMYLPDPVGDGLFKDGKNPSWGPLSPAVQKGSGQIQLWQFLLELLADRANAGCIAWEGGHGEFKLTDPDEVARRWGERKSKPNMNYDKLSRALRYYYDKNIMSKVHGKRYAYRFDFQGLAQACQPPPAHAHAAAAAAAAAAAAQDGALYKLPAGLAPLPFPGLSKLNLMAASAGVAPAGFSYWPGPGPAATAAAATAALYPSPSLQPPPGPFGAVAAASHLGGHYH", "method_in_brief": "as §1"}, "SPIC": {"target": "T8, SPIC (Homo sapiens, UniProt Q8N5J4 1-248)", "T8 sequence": "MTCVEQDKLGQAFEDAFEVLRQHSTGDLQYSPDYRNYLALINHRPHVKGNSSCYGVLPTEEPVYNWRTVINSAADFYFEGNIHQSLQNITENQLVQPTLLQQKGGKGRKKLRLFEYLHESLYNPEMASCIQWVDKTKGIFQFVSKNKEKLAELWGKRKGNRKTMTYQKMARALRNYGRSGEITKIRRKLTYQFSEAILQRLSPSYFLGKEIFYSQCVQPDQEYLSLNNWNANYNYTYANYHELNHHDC", "method_in_brief": "as §1"}, "ELF4": {"target": "ELF4 (Homo sapiens, UniProt Q99607 1-663)", "sequence (Q99607 whole entry)": "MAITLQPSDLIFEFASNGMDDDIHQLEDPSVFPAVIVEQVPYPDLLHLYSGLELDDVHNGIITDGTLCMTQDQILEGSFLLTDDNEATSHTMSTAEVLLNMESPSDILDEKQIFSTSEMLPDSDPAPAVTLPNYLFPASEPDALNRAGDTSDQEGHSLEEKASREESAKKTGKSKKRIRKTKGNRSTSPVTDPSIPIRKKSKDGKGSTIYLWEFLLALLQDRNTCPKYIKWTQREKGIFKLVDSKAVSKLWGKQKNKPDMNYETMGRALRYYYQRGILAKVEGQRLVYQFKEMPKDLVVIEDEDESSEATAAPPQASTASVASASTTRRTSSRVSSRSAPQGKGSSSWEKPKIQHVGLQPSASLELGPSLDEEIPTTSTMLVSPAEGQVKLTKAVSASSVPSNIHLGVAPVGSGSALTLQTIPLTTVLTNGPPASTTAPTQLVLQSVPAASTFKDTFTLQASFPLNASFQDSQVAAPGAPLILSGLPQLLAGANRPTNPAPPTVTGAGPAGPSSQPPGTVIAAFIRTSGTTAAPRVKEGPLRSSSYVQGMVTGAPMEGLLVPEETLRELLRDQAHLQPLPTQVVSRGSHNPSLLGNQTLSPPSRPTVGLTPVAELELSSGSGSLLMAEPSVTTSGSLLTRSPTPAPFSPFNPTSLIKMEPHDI", "method_in_brief": "as §1"}}}
{"sequence": "ACCCCT", "values": [{"measurement": "binding signal", "setting": "FLI1", "result": "1.11 fold enrichment (6-mer frequency, TF over GST control)"}, {"measurement": "binding signal", "setting": "ELK1", "result": "1.07 fold enrichment (6-mer frequency, TF over GST control)"}, {"measurement": "binding signal", "setting": "GABPA", "result": "1.04 fold enrichment (6-mer frequency, TF over GST control)"}, {"measurement": "binding signal", "setting": "ERG", "result": "1.01 fold enrichment (6-mer frequency, TF over GST control)"}, {"measurement": "binding signal", "setting": "ELF1", "result": "1.16 fold enrichment (6-mer frequency, TF over GST control)"}, {"measurement": "binding signal", "setting": "EHF", "result": "1.09 fold enrichment (6-mer frequency, TF over GST control)"}, {"measurement": "binding signal", "setting": "SPI1", "result": "1.1 fold enrichment (6-mer frequency, TF over GST control)"}, {"measurement": "binding signal", "setting": "SPIB", "result": "1.08 fold enrichment (6-mer frequency, TF over GST control)"}, {"measurement": "binding signal", "setting": "ELK3", "result": "1.08 fold enrichment (6-mer frequency, TF over GST control)"}, {"measurement": "binding signal", "setting": "FEV", "result": "1.08 fold enrichment (6-mer frequency, TF over GST control)"}, {"measurement": "binding signal", "setting": "SPIC", "result": "1.05 fold enrichment (6-mer frequency, TF over GST control)"}, {"measurement": "binding signal", "setting": "ELF4", "result": "1.09 fold enrichment (6-mer frequency, TF over GST control)"}]}
